In all, about 360,000 compounds went through this assay and about 2,700 (0.75%) were called active. The full list was thinned out, with actives kept by preference. Unmarked numbers belong to inactive results. Cut-off read from the data, not from the text of the source: active = inhibition above about 4.5%; inactive = the rest.
The compounds below were run on Methionine sulfoxide reductase A (Bos taurus) (assay: inhibition of methionine sulfoxide reductase A – biochemical, absorbance, bovine, HTS, primary screen (AID 651718;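 note: 0% = vehicle wells with enzyme and 100% = reference inhibitor wells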)). Settings: purified bovine MsrA, absorbance read-out; at 15.5 µM; hits give high values.

Row | SMILES | inhibition
1 | O=C(CNC(=O)c1cccnc1)N/N=C/c1cc(Br)c(O)c(Br)c1 | 8.83% (active)
2 | Cc1c(C(=O)OC(C)C)sc(NC(=O)c2cccnc2)c1C#N | 0.08%
3 | O=C(O)c1cccc(NC(=S)N/N=C/c2c[nH]c3ccccc23)c1 | 5.25% (active)
4 | COc1ccc(CNS(=O)(=O)c2cc(Br)ccc2Br)cc1 | 0.62%
5 | COc1ccc(/C=C(/NC(=O)c2ccccc2)C(=O)Nc2cccc(C(=O)O)c2)cc1 | 1.96%
6 | CC(C)(C)C(c1nc2ccccc2[nH]1)n1c(Cc2csc3ccccc23)nc2ccccc21 (stereo not given) | -0.41%
7 | O=C(Cc1c[nH]c2ccccc12)N/N=C/c1cccc(F)c1 | 0.41%
8 | Cc1cc(C)nc(N2C(=O)CC(Cc3ccccc3)C2=O)n1 (stereo not given) | -1.66%
9 | COc1ccc(C2=NS(=O)(=O)N(C)C(C(=O)N(C)Cc3ccccc3)=C2)cc1 | 3.53%
10 | O=C1/C(=C\Nc2ccccc2)CCN1c1ncccn1 | 5.03% (active)
11 | CC1CCN(C(=O)c2ncn3c2C(=O)N[C@@H](C)C3)CC1 | 0.14%
12 | Cc1cc2c(cc1C)NC1(C[C@H]3CCC(=O)N4CC[C@@H](C1)[C@@H]34)C(=NC(C)(C)CC(C)(C)C)N2 (stereo not given in full) | 0.45%
13 | CCN(CC)c1ccc(C(=O)N/N=C(\C)c2cccc(OC)c2)cc1 | 1.78%
14 | COc1ccc(S(=O)(=O)N2CCOCC2)cc1NC(=O)CSc1nnc(NC2CC2)s1 | 1.12%
15 | COc1ccc(NC(=O)NNC(=O)COc2cc(C)c(Cl)c(C)c2)c(OC)c1 | -0.36%
16 | CN(C)c1ccc(/C=N/NC(=O)c2ccc(Cn3cc(Br)cn3)o2)cc1 | 4.19%
17 | O=C(NCc1ccccc1)[C@H]1CCCN1C(=O)[C@@H]1CCCN1C(=O)c1ccc(Cl)cc1Cl | -0.17%
18 | CCOc1ccc(/C=N\NC(=O)c2c(C)nc3cc(C)ccn23)cc1 | 3.14%
19 | CCOC(=O)c1c(C(C#N)C#N)cc(C)nc1C | 5.28% (active)
20 | CCN(CC)CCn1c(N)c(S(=O)(=O)c2ccccc2)c2nc3ccccc3nc21 | 0.85%
21 | CN(Cc1ccccc1)C(=O)c1ccc(NC2=NC3CS(=O)(=O)CC3S2)cc1 (stereo not given) | 1.72%
22 | CC(=NNC(N)=O)c1ccc(Cl)c(-n2cccc2)c1 | -0.35%
23 | Cc1cc2c(nc1C)CCCN2C | 0.48%
24 | O=C(O)c1ccc(N/N=C/c2cn(-c3ccccc3)nc2-c2cccs2)cc1 | 8.7% (active)
25 | CCN(CC)Cc1c(C(=O)OC)nnn1-c1nonc1N | 0.6%

From PubChem BioAssay AID651718 (The Scripps Research Institute Molecular Screening Center, 2012)
